# PubChem BioAssay (NCATS)
# “And” between values parts separate entries of the source, which are not always exact repeats. Equal entries are not always repeated. Results filed as inconclusive are left out. Entries that show only a call come without a potency. The source made the active and inactive calls. Unless noted, calls follow the shape of the full dose curve.
# How the values were obtained:
# [1] = molecular target: Androgen receptor (Homo sapiens) (UniProt P10275); assay: qHTS assay for small molecule agonists of androgen receptor signaling (AID 588515; active = well fitted curve in the direction sought with a large enough effect in the signal ratio, with a control signal flat; the % refers to the signal ratio); settings: AR-UAS-bla HEK293, beta-lactamase ratio, agonist 16 h; stronger effect = higher value
# Androgen receptor (Homo sapiens), sequence (P10275 whole entry, looked up): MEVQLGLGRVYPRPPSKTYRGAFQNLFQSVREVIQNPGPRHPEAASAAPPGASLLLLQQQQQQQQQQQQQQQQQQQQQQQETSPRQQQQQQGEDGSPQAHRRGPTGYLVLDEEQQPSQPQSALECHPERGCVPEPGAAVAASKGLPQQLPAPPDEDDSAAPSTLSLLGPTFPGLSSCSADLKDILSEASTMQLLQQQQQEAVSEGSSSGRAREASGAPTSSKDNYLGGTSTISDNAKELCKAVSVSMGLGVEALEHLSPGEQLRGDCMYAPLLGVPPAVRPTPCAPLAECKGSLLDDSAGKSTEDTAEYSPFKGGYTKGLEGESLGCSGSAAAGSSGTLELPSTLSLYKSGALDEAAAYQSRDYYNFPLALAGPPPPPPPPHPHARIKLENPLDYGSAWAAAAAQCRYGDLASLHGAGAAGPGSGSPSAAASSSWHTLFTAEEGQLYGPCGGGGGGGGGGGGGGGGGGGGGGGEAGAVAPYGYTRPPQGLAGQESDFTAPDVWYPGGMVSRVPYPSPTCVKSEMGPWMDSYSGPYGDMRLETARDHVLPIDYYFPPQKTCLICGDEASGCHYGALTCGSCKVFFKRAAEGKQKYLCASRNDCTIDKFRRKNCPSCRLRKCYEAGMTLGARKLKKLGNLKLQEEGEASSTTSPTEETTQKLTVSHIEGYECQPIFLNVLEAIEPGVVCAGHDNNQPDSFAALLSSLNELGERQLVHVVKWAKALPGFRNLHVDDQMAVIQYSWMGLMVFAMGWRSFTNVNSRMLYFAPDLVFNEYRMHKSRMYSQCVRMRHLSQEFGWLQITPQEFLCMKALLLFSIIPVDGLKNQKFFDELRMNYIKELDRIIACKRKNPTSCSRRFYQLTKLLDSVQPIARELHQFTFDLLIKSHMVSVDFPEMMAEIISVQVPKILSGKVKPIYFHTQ
# Procedure, shortened: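 Stimulation of an AR-responsive β-lactamase reporter in GripTite HEK293 cells was measured after 16 h compound exposure at 37 °C, via CCF4 fluorescence after 2 h RT. EC50 from Hill fits, normalized to R1881 at 30 nM.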
# [2] = molecular target: Androgen receptor (Homo sapiens) (UniProt P10275); assay: qHTS assay for small molecule antagonists of androgen receptor signaling (AID 588516; active = well fitted curve in the direction sought with a large enough effect in the signal ratio, with a control signal flat, not every such curve was filed as active; the % refers to the signal ratio); settings: AR-UAS-bla HEK293, beta-lactamase ratio, antagonist mode, 16 h; series mostly up to 76.8 µM
# Procedure, shortened: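 HEK293 AR-UAS-bla cells, 10% dialyzed FBS medium; cpd titration + R1881 10 nM final, 16 h 37 C; CCF4 2 h RT; FRET ratio; IC50/efficacy via Hill fit.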
# [3] = molecular target: Bile acid receptor (Homo sapiens) (UniProt Q96RI1); assay: qHTS assay for small molecule antagonists of farnesoid X receptor signaling (AID 588526); settings: HEK293T FXR-UAS-bla, beta-lactamase ratio, antagonist mode; series mostly up to 76.7 µM
# Bile acid receptor (Homo sapiens), sequence (Q96RI1 whole entry, looked up): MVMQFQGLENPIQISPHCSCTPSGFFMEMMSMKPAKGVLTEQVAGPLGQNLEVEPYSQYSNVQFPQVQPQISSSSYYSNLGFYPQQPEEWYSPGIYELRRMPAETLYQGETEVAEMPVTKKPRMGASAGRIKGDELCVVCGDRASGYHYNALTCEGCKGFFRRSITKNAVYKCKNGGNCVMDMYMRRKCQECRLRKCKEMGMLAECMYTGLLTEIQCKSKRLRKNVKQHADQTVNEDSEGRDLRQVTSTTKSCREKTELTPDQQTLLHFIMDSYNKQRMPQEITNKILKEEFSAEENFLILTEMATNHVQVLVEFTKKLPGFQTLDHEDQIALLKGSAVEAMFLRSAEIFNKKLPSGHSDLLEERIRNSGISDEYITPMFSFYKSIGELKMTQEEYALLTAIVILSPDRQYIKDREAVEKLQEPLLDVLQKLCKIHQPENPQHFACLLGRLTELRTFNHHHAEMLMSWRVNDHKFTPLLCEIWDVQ
# Procedure, shortened: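 Beta-lactamase reporter antagonist mode: HEK293T FXR-UAS-bla cells, titrated compound, CDCA stimulation, 16 h 37 C, CCF4 dye 2 h RT. Data normalized to CDCA 50 uM and DMSO; Hill-fit IC50.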
# [4] = molecular target: Bile acid receptor (Homo sapiens) (UniProt Q96RI1); assay: qHTS assay for small molecule agonists of farnesoid X receptor signaling (AID 588527); settings: HEK293T FXR-UAS-bla, beta-lactamase ratio, 16 h; activation: stronger effect = higher value
# Procedure, shortened: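 Read-out: beta-lactamase reporter fluorescence with CCF4 substrate in GeneBLAzer FXR-UAS-bla HEK293T cells, after 16 h compound exposure at 37 C. Response scaled between DMSO basal (0%) and chenodeoxycholic acid at 100 uM (100%).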
# [5] = molecular target: Glucocorticoid receptor (Homo sapiens) (UniProt P04150); assay: qHTS assay for small molecule antagonists of glucocorticoid receptor signaling (AID 588533; active = well fitted inhibition curve with a large enough effect in the signal ratio, with a control signal flat, not every such curve was filed as active; the % refers to the signal ratio;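 also: cells stimulated with 2 nM dexamethasone as agonist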); settings: HeLa MMTV-bla, GRE beta-lactamase ratio, antagonist mode, 18 h; series mostly up to 76.8 µM
# Glucocorticoid receptor (Homo sapiens), sequence (P04150 whole entry, looked up): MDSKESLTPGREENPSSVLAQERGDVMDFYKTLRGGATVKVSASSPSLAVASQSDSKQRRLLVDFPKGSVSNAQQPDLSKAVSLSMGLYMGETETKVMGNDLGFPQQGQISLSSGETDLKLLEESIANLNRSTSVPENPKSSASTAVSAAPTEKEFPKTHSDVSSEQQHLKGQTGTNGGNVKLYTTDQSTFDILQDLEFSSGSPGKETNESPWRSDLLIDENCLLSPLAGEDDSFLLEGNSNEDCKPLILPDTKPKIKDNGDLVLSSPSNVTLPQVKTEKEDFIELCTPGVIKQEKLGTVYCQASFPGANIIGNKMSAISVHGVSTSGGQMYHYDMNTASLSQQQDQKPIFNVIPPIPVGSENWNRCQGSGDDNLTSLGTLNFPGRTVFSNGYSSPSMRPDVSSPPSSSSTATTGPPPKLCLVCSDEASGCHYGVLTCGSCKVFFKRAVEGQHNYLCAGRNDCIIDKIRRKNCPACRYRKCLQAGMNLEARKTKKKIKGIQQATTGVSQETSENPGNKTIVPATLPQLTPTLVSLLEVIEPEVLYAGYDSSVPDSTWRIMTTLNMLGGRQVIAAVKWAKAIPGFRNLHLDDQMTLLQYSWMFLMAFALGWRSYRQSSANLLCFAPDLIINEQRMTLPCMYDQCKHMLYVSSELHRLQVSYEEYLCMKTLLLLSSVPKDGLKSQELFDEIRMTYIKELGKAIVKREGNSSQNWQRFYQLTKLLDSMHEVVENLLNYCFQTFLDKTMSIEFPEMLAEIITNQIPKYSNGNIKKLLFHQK
# Procedure, shortened: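 Antagonist-mode qHTS: compound titrations added to GRE-bla HeLa cells, then dexamethasone 2 nM final; 18 h, 37 C. CCF4 FRET fluorescence normalized to dexamethasone and DMSO; IC50 from Hill fit.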
# [6] = qHTS assay for small molecule antagonists of peroxisome proliferator-activated receptor delta signaling (AID 588535; active = well fitted inhibition curve with a large enough effect in the signal ratio, with a control signal flat, not every such curve was filed as active; the % refers to the signal ratio;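 as to max response: cells co-treated with a PPAR-delta agonist as stimulator during compound exposure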); settings: HEK293T PPARd-UAS-bla, beta-lactamase FRET ratio, 18 h; 460 nm channel
# Procedure, shortened: (§1)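 Titrations were run on PPAR-delta-UAS-bla HEK293T cells in charcoal/dextran-stripped serum, incubated 18 h at 37 C. CCF4 fluorescence (460/530 nm) after 2 h RT; Hill equation yields IC50 and maximal response.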
# [7] = molecular target: Peroxisome proliferator-activated receptor delta (Homo sapiens) (UniProt Q03181); assay: as above; settings: HEK293T PPARd-UAS-bla, beta-lactamase FRET ratio, 18 h; series mostly up to 76.7 µM
# Peroxisome proliferator-activated receptor delta (Homo sapiens), sequence (Q03181 whole entry, looked up): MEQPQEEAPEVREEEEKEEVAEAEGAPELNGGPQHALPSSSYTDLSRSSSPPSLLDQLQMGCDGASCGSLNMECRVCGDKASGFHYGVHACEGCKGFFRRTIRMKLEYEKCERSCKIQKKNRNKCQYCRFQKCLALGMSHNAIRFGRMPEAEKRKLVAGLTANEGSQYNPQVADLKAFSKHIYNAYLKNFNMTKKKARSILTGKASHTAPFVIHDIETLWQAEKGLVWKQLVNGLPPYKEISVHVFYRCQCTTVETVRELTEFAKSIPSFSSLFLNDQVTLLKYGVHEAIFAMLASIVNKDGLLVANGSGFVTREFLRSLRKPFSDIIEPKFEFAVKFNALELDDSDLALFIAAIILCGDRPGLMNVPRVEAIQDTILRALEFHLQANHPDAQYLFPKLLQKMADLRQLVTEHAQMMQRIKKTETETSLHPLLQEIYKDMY
# Procedure, shortened: as §1
# [8] = molecular target: Peroxisome proliferator-activated receptor gamma (Homo sapiens) (UniProt P37231); assay: qHTS assay for small molecule antagonists of peroxisome proliferator-activated receptor gamma signaling (AID 588537; active = well fitted inhibition curve with a large enough effect in the signal ratio, with a control signal flat, not every such curve was filed as active; the % refers to the signal ratio;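 also: reporter cells co-stimulated with 50 nM rosiglitazone agonist during compound treatment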); settings: HEK293 PPARg-UAS-bla, beta-lactamase ratio, antagonist mode; series mostly up to 76.8 µM
# Peroxisome proliferator-activated receptor gamma (Homo sapiens), sequence (P37231 whole entry, looked up): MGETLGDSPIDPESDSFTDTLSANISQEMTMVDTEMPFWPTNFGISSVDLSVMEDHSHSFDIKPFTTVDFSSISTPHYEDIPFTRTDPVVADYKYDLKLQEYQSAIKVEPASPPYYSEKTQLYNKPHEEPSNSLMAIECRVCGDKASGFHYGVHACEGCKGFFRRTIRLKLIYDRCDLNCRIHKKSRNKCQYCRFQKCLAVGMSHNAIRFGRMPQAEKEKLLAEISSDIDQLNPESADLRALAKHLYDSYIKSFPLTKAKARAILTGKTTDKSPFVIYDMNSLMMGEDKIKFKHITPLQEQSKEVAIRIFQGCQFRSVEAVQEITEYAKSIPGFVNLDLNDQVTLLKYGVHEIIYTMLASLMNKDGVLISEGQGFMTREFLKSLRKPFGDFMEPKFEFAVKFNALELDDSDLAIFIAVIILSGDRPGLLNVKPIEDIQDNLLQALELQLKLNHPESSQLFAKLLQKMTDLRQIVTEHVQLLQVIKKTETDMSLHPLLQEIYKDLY
# Procedure, shortened: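 Antagonist-mode β-lactamase reporter screen run as a titration series. HEK293 PPARγ-UAS-bla cells are stimulated with rosiglitazone (50 nM final) for 16 h, then CCF4 is read at 460/530 nm. Data are scaled between DMSO and rosiglitazone and fitted to the Hill equation.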
# [9] = qHTS assay for small molecule agonists of retinoid X receptor alpha signaling (AID 588544); settings: HEK293T RXRa-UAS-bla, beta-lactamase reporter, 18 h; 530 nm emission
# [10] = molecular target: Thyroid hormone receptor beta (Homo sapiens) (UniProt P10828); assay: qHTS assay for small molecule antagonists of thyroid hormone receptor beta signaling (AID 588547; active = well fitted inhibition curve with a large enough effect in the signal ratio, with a control signal flat, not every such curve was filed as active; the % refers to the signal ratio;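 also: cells stimulated with 0.4 nM T3 agonist during compound exposure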); settings: TR-UAS-bla HEK293, beta-lactamase ratio, antagonist mode, 18 h
# Thyroid hormone receptor beta (Homo sapiens), sequence (P10828 whole entry, looked up): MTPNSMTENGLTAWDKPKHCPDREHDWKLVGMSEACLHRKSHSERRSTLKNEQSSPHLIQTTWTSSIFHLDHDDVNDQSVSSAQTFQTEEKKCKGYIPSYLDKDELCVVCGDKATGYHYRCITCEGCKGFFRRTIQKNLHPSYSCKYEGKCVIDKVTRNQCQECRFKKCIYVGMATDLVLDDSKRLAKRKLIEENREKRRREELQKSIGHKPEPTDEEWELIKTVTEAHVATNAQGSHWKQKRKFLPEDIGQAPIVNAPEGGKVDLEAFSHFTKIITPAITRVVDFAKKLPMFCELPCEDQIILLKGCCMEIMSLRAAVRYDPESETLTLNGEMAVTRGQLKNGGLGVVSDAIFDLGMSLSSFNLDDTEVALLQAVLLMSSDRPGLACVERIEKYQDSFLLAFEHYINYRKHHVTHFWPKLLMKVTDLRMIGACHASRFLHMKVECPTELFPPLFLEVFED
# Procedure, shortened: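 Inhibition of T3-driven (0.4nM final) beta-lactamase reporter activity was measured over 0.59 nM to 92 uM compound after 18 h at 37 C. The cells were GripTite HEK293 TR-UAS-bla in charcoal/dextran-stripped serum, with CCF4 ratio read-out and IC50 from Hill fits.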
# [11] = qHTS assay for small molecule agonists of the antioxidant response element (ARE) signaling pathway (AID 651741; active = well fitted activation curve with a large enough effect in the signal ratio; the % refers to the signal ratio; also: potency is read from the fitted curve at half-maximal effect); settings: HepG2 ARE-bla reporter, beta-lactamase FRET ratio, 16 h; series mostly up to 96 µM
# Procedure, shortened: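 Beta-lactamase reporter under ARE control in HepG2 cells, 2,000 per well, was induced by 16 h compound treatment at 37 C. Read-out was fluorescence from LiveBLAzer B/G FRET substrate after 2 h at room temperature.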
# [12] = qHTS assay for small molecule activators of the human pregnane X receptor (PXR) signaling pathway (AID 720659; call rule not given here); settings: DPX-2 HepG2 CYP3A4-luciferase, 24 h; series mostly up to 92.3 µM
# [13] = molecular target: Cytochrome P450 3A4 (Homo sapiens) (UniProt P08684); assay: qHTS Assay for Inhibitors and Substrates of Cytochrome P450 3A4 (AID 884; active = well fitted curve in the direction sought with a large enough effect; an effect the other way counts as inactive or inconclusive; also: potency is read from the fitted curve at half-maximal effect; nearly all actives have a fitted effect of over 50% in size); settings: recombinant CYP3A4, Luciferin-PPXE luminescence; series mostly up to 57.1 µM
# Cytochrome P450 3A4 (Homo sapiens), sequence (P08684 whole entry, looked up): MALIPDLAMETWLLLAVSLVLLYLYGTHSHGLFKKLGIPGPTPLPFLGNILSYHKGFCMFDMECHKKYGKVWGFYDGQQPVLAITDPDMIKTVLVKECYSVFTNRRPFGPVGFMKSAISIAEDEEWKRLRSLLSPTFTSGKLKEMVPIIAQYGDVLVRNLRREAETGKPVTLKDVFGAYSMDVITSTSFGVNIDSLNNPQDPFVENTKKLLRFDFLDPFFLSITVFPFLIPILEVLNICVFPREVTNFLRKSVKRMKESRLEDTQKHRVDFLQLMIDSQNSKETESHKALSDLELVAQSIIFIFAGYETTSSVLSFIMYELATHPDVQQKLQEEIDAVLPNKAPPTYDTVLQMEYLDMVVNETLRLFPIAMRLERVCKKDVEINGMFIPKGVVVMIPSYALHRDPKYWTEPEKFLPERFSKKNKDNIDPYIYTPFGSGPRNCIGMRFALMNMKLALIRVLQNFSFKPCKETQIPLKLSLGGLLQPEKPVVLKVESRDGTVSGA
# Procedure, shortened: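 Luminescent readout of luciferin produced by CYP3A4 (20 nM) dealkylation of Luciferin-PPXE, 25 uM (its KM). NADPH-driven reaction ran 60 min at RT after 10 min compound preincubation; data scaled to 57 uM ketoconazole as 100% inhibition.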
# [14] = molecular target: Cytochrome P450 3A4 (Homo sapiens) (UniProt P08684); assay: qHTS Assay for Activators of Cytochrome P450 3A4 (AID 885; active = well fitted curve in the direction sought with a large enough effect; an effect the other way counts as inactive or inconclusive; also: nearly all actives have a fitted effect of over 65% in size); settings: recombinant CYP3A4, Luciferin-PPXE luminescence, 60 min; series mostly up to 57.1 µM
# Procedure, shortened: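 Activators are scored by enhanced luminescence from CYP3A4 conversion of luciferin-PPXE (25uM, equal to KM) to luciferin, after 60 min at RT with an NADPH-regenerating system.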
SMILES,activation [1],Potency [2],Potency [3],activation [4],Potency [5],max response [6],Potency [7],Potency [8],max response [9],activity change % (negative = inhibition) [10],Potency [11],outcome [12],Potency [13],Potency [14]
CCOP(=O)(OCC)SCSCC,6.75% (inactive),inactive,inactive,-0.362% (inactive),inactive,-57%,inactive,inactive,-4.7%,–,–,–,–,–
C/C=C(\C)C(=O)O[C@H]1C[C@@H](OC(C)=O)[C@@]2(C(=O)OC)CO[C@H]3[C@@H](O)[C@@](C)([C@]45O[C@@]4(C)[C@H]4C[C@@H]5O[C@@H]5OC=C[C@@]54O)[C@H]4[C@]1(CO[C@]4(O)C(=O)OC)[C@@H]32,2.71% (inactive),inactive,inactive,–,–,–,–,inactive,-0.369%,7.18% (inactive),–,–,–,–
CCOP(=S)(OCC)SCC(=O)NC(C)C,–,inactive,inactive,0.181% (inactive),inactive,–,–,–,-3.21%,–,inactive,–,–,–
O=[As](O)(O)O,-0.986% (inactive),inactive,inactive,-0.515% (inactive),inactive,6.63%,inactive,–,-18.2%,-13.2% (inactive),–,inactive,–,–
Cc1ccccc1C(=O)Nc1cccc(OC(C)C)c1,-11.5% (inactive),–,–,–,–,10.6%,inactive,–,-12.9%,5.62% (inactive),–,–,–,–
Nc1ccc([N+](=O)[O-])cc1Cl,-9.37% (inactive),–,inactive,-2.5% (inactive),inactive,-22.4%,inactive,–,-7.96%,-8.47% (inactive),–,inactive,–,–
CN1Cc2c(ccc3c2OCO3)C2C(O)Cc3cc4c(cc3C21)OCO4 (stereo unspecified),–,–,–,–,–,–,–,–,–,–,–,–,12.6 µM (active) and 5.01 µM (active),inactive
CCOP(=O)(O)C(N)=O,–,–,inactive,3.28% (inactive),inactive,57.5%,inactive,inactive,-12.7%,–,inactive,inactive,–,–
COc1nc(C)nc(NC(=O)NS(=O)(=O)c2ccccc2CCC(F)(F)F)n1,6.02% (inactive),inactive,inactive,1.64% (inactive),inactive,34.6%,inactive,inactive,-27.4%,9.28% (inactive),inactive,inactive,–,–
C=CC(=O)NCO,-1.79% (inactive) and 14.2% (inactive),inactive,inactive,–,inactive,1.4%,inactive,–,-12.6% and -9.15%,0.0569% (inactive),501 µM (active),inactive,–,–
Clc1ccc([C@]2(Cn3cncn3)C[C@H](Br)CO2)c(Cl)c1,–,–,inactive,0.21% (inactive) and -0.946% (inactive),inactive,7.61% and -41.8%,inactive,inactive,-0.873% and 8.46%,0.44% (inactive),inactive,–,–,–
O=S1OC[C@@H]2[C@H](CO1)[C@@]1(Cl)C(Cl)=C(Cl)[C@]2(Cl)C1(Cl)Cl (stereo partly specified),-8.15% (inactive) and -7.22% (inactive),inactive,–,1.84% (inactive) and 4.33% (inactive),–,–,–,inactive,-0.24%,3.09% (inactive),24.3 µM (active),–,–,–
CN1C[C@@H](CO)C=C2c3cccc4[nH]cc(c34)CC21 (stereo partly specified),–,–,–,–,–,–,–,–,–,–,–,–,–,inactive
CCOP(=O)(SC(C)CC)SC(C)CC (stereo unspecified),7.1% (inactive),inactive,inactive,-3.29% (inactive),inactive,-10.9%,inactive,inactive,-25%,-3.53% (inactive),inactive,inactive,–,–
CCOC1Oc2ccc(OS(C)(=O)=O)cc2C1(C)C (stereo unspecified),-8.07% (inactive),inactive,–,–,–,-8.85%,inactive,inactive,7.47%,–,–,–,–,–
CCOP(=O)(OCC)SCSC(C)(C)C,3.02% (inactive),inactive,inactive,–,inactive,5.82%,inactive,–,4.09%,-1.18% (inactive),inactive,inactive,–,–
CCNC(=O)NC(=O)/C(C#N)=N/OC,–,–,inactive,-0.507% (inactive),–,9.94%,inactive,inactive,5.29%,5.55% (inactive),61.1 µM (active),–,–,–
COc1ccc(C(O)(c2cncnc2)C2CC2)cc1 (stereo unspecified),–,–,inactive,-0.99% (inactive),–,–,–,inactive,-7.16%,-4.75% (inactive),inactive,inactive,–,–
NS(=O)(=O)C(F)(F)C(F)(F)C(F)(F)C(F)(F)C(F)(F)C(F)(F)C(F)(F)C(F)(F)F,–,–,inactive,4.62% (inactive),–,101%,inactive,–,–,–,68.6 µM (active),–,–,–
CCOP(=S)(OCC)Oc1cnc2ccccc2n1,–,–,inactive,1.65% (inactive),inactive,6.57%,inactive,inactive,–,-0.975% (inactive),inactive,–,–,–
O=[N+]([O-])c1ccc(Oc2ccc(C(F)(F)F)cc2[N+](=O)[O-])cc1,–,–,inactive,-1.37% (inactive),inactive,–,–,–,–,5.9% (inactive),–,inactive,–,–
CCC[CH2][Sn]([CH2]CCC)[CH2]CCC,–,–,–,6.72% (inactive),–,–,–,–,–,–,–,–,–,–
COc1ccc(O)c(C(C)(C)C)c1,–,–,inactive,-2.62% (inactive),inactive,–,–,–,-14.4%,–,–,–,–,–
